From PubChem BioAssay AID504725 (Broad Institute, 2011)
Entries with a potency or affinity are not part of this list. Active and inactive are the calls of the source. No rule for the calls is given here.

molecular target: KSHV LANA C-terminal domain (residues 932-1162) binding to LBS DNA (UniProt O40947); assay: inhibitors of C-LANA binding to LBS DNA, dose response, biochemical, fluorescence polarization, cherry-picked samples (AID 504725); conditions: MBP-C-LANA / FAM-LBS DNA fluorescence polarization, percent change from plate compound-well median; series mostly up to 35 µM; activity change, negative = inhibition: at the top concentration

Activity change, negative = inhibition, inactive:
Cc1ccc(OCC(=O)NC(=S)Nc2cccc(NC(=O)c3ccc(Cl)cc3Cl)c2)cc1 1.16%, NC(=O)C1(N2CCCCC2)CCN(Cc2ccc(Br)cc2)CC1 -5.04%, CCOC(=O)CCCn1c(C)nc(=O)c(-c2ccccc2)c1C -8.48%, O=C(Cn1c2ccccc2c2nc3n(c(=O)c21)CCS3)Nc1ccccc1C(F)(F)F 0.798%, Cc1ccc(C(=O)c2coc3ccc(O)c(Cl)c23)cc1 -0.17%, O=C(O)c1cccc(NC2=Nc3cccc4cccc2c34)c1 -2.81%, C=CCNC(=S)N1CCN(S(=O)(=O)c2ccc(C)cc2)CC1 0.05%, CCN(CC)C(=S)SC1CCCCN(C(=O)c2ccccc2)C1=O (stereo not drawn) 0.524%, C=CCn1c(C)cc(-c2csc(NC(=O)CCc3nc4ccccc4c(=O)[nH]3)n2)c1C 0.228%, COc1ccc(NC(=O)CO/N=C2/CCCc3nonc32)c(OC)c1 3.72%, O=C(O)/C(=C\c1cccs1)Sc1nnc(-c2ccc(F)cc2)o1 2.45%, CC(C)C(=O)N1CCN(c2ccccc2NC(=S)NC(=O)c2ccco2)CC1 -4.33%, CCC(=O)Nc1cccc(C(=O)/C=C/c2ccccc2)c1 -2.05%, CC(Sc1ncccn1)C(=O)NNC(=O)c1cccc(Cl)c1 (stereo not drawn) -2.31%, COC(=O)Cn1c(=NC(=O)c2sc3ccccc3c2Cl)sc2cc(S(N)(=O)=O)ccc21 -2.44%, C/C(=N/NC(=O)c1cc(O)c(O)c(O)c1)c1ccc([N+](=O)[O-])cc1 -9.97%, CCCc1cc(C(=O)Nc2ccc(C(=O)c3ccc(C)cc3)cc2)n(C)n1 3.29%, Cc1cccc(COc2ccc(/C=N/NC(=O)c3nnn(-c4nonc4N)c3COc3ccc(F)cc3)cc2)c1 8.39%, O=S(=O)(O)c1cc(O)c2cc(Nc3ccccc3)ccc2c1 -17.8%, CCOC(=O)C1=C(COC(=O)c2ccc([N+](=O)[O-])s2)NC(=O)NC1C (stereo not drawn) -6.39%, CN(C)c1ccc(/C=C/C(=O)c2ccc(O)cc2)cc1[N+](=O)[O-] 2.32%, CC(C)CC(=O)Nc1nnc(CSCc2ccc(F)cc2)s1 -0.834%, CC(=O)N/C(=N\OCc1ccc(Br)cc1)c1nonc1NC(C)=O -2.09%, O=C(Cn1ncc(N2CCCC2)c(Cl)c1=O)c1ccc(Cl)cc1 -0.085%, CC[C@H](C)[C@H](NC(N)=O)C(=O)Nc1ccc(NC(C)=O)cc1 3.35%, O=C(O)/C=C/c1ccccc1Oc1ccccc1 1.51%, C/C(=N\NC(=O)CCc1c(C)n[nH]c1C)c1ccc([N+](=O)[O-])cc1 3.11%, COc1ccc(S(=O)(=O)N2CCC(C(=O)N3CCCCC3)CC2)cc1 -2.81%, Cc1ccccc1NC(=S)NC(C)CCc1ccccc1 (stereo not drawn) -0.385%, CCOC(=O)c1sc(NC(=O)CSC(=S)N2CCN(C)CC2)nc1C -1.51%, CSC(=NS(=O)(=O)c1ccc(N)cc1)NS(=O)(=O)c1cccs1 -0.26%, Cc1nn(Cc2c(F)c(F)c(F)c(F)c2F)c(C)c1NC(=O)c1ccnn1C -5.68%, CC(OC(=O)CCN1C(=O)C2CC=CCC2C1=O)C(=O)Nc1ccc(F)cc1 (stereo not drawn) -1.54%, O=C(COC(=O)c1ccc([N+](=O)[O-])o1)NCCCc1ccccc1 -6.75%, COc1ccc(-c2cnc3n2CCCCC3)cc1 0.703%, CN(c1ccc(OCC(=O)OCC(=O)c2c(N)n(C)c(=O)n(C)c2=O)cc1)S(=O)(=O)c1ccc2ccccc2c1 1.36%, Cc1ccc(NC(=O)c2ccc(Cl)c(S(=O)(=O)N3CCc4ccccc43)c2)nc1 -5.6%

outcome, inactive:
O=C1c2c(O)ccc(O)c2C(=O)c2c(NCCNCCO)ccc(NCCNCCO)c21
